Assay outcomes as filed in PubChem.
A selection: hits, their analogues and other compounds. The true share with any hit is near 2.2%.
VLA-4 inh – inhibition in a human VLA-4 binding assay; P13612; AID 2557; hit rate 0.2% among 330,000; inhibition, % (about 7 µM as worked out from the volumes in the protocol); VLA-4 expressing cells, ligand binding flow cytometry; in the data active = inhibition above about 50%
MEKK2 mut-MEK5 – signal of MEK5 binding to mutant human MEKK2 PB1 domain | percent response, % at 10 µM | bead flow cytometry, Alexa488-MEK5 binding to MEKK2 mutant | hit rate 0.35% among 290,000; in the data active = percent response above about 24%, passing the limit was not always enough
MEKK2 WT-MEK5 – raises or lowers MEK5 binding to wildtype human MEKK2 PB1 domain | AID 1531 | binding response (% of control), % at 10 µM | Q9Y2U5 | bead flow cytometry, Alexa488-MEK5 binding to MEKK2 WT; actives lie on both sides | hit rate 1.1% among 290,000; in the data active = binding response below about 67% or above about 130%
MEKK3 PB1 HTS – raises or lowers MEK5 binding to the human MEKK3 PB1 domain | hit rate 1.4% among 290,000 | AID 1529 | Q99759 | binding response (% of control), % at 10 µM | bead-based flow cytometry, Alexa488-MEK5 binding to MEKK3; actives lie on both sides; 0 = blocked by unlabeled MEK5, 100 = vehicle;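 active = binding response more than 3 SD above or below the average of its plate-row segment, actives on both sides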;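 also: Alexa488 bead fluorescence after subtracting the streptavidin-only scavenger bead signal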
Target sequence (Q99759 whole entry, looked up, the tested form may be a part): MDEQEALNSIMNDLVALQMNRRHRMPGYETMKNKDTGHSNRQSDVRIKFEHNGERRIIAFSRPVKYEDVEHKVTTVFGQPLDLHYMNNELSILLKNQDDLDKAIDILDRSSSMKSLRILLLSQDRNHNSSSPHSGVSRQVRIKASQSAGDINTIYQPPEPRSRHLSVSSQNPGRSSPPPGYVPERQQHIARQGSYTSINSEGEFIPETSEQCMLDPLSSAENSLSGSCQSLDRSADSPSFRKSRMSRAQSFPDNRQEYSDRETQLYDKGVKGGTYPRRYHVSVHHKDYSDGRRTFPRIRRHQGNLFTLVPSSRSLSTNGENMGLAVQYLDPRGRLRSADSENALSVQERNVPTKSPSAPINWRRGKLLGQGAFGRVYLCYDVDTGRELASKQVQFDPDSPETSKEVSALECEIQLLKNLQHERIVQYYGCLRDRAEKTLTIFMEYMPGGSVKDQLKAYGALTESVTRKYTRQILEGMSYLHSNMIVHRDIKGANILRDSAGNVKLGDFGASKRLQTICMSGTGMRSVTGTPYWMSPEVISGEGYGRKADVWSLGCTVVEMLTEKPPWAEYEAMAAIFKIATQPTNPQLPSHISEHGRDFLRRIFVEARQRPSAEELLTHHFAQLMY
MEKK2wt confirm – raises or lowers MEK5 binding to wildtype human MEKK2, retest; shares compounds with MEKK3 PB1 HTS; bead flow cytometry, Alexa488-MEK5 binding to MEKK2 WT; actives lie on both sides; binding response (% of control), % at 10 µM; hit rate 2.4% among 5,900; AID 1892; in the data active = binding response below about 16% or above about 210%; inactive = in between
MEKK2mut-MEK5 – signal of MEK5 binding to mutant human MEKK2, retest; bead flow cytometry, Alexa488-MEK5 binding to MEKK2 mutant; shares compounds with MEKK3 PB1 HTS; AID 1893; hit rate 2% among 5,900; percent response, % at 10 µM; in the data active = percent response mostly above about 71%, no sharp cut-off; inactive = mostly below about 38%;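 also: higher means compound restores mutant binding toward wildtype level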
MEKK3-MEK5 inh – confirmation of inhibitors of MEK5 binding to human MEKK3. shares compounds with MEKK3 PB1 HTS. bead flow cytometry, Alexa488-MEK5 binding to MEKK3; active compounds read low. binding response (% of control), % at 10 µM. hit rate 1.8% among 5,900. AID 1894;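 active = binding response below 72% of control, or above a set upper limit, though filed actives all read lower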;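 also: 100% = DMSO only wells and 0% = binding blocked by excess unlabeled MEK5; lower values mean stronger disruption of MEK5 binding to MEKK3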
Numbers without * were called inactive; i = inactive; nt = no result given; [ ] = dose if it differs, or a comment.

SMILES | VLA-4 inh | MEKK2 mut-MEK5 | MEKK2 WT-MEK5 | MEKK3 PB1 HTS | MEKK2wt confirm | MEKK2mut-MEK5 | MEKK3-MEK5 inh
CC(=O)c1ccc(N2CCN(C(=O)Cn3cnc(S(=O)(=O)N4CCCCC4)c3)CC2)cc1 | -6.6 | 0.0 | 98.0 | 98.0 | nt | nt | nt
CN(C)c1cc(-c2ccc([N+](=O)[O-])cc2)oc(=O)c1Cl | 1.0 | -3.0 | 98.0 | 99.0 | nt | nt | nt
Cc1ccc2cc(CN(CCN3CCOCC3)Cc3nnnn3Cc3ccco3)c(=O)[nH]c2c1C | nt | -69.0 | 2.0*[inhibitor] | 2.0*[inhibitor] | 106.0 | 5.0 | 103.0
Cc1cc2ccccc2n1CCNC(=O)C(C)Oc1ccccc1 (centres undefined) | -11.8 | -10.0 | 64.0*[inhibitor] | 80.0*[inhibitor] | 49.0 | -16.0 | 82.0
Cc1ccccc1NC(=O)c1nc2nccc(C)n2n1 | -1.3 | -3.0 | 91.0 | 69.0*[inhibitor] | 110.0 | -2.0 | 102.0
Cc1ccccc1S(=O)(=O)Cc1ccc(C(=O)O)o1 | -3.4 | -13.0 | 82.0 | 80.0*[inhibitor] | 107.0 | 14.0 | 108.0
CCOC(=O)/C(C#N)=C/c1cc2ccccc2nc1N1CCOCC1 | 18.1 | 0.0 | 100.0 | 66.0*[inhibitor] | 96.0 | -9.0 | 98.0
Cc1cc(C)c(C(=O)NCC(=O)c2ccccc2)c(C)c1 | -12.3 | nt | nt | nt | nt | nt | nt
Cc1ccc(C)c(NC(=O)c2cc(-c3ccccc3)nn2-c2ccccc2)c1 | -9.3 | -1.0 | 96.0 | 60.0*[inhibitor] | 110.0 | 6.0 | 103.0
CCOc1cc(N2CCOCC2)c(OCC)cc1NC(=O)CN1CCC(Cc2ccccc2)CC1 | 4.8 | 0.0 | 110.0 | 149.0* | 107.0 | 8.0 | 106.0
CCOCc1c(C(=O)OCC(=O)Nc2ccc(C)c(S(=O)(=O)N(C)C)c2)oc2ccccc12 | -6.1 | 0.0 | 110.0 | 135.0* | 105.0 | -2.0 | 103.0
O=C(COC(=O)Cc1ccccc1F)Nc1ccc2c(c1)OCCO2 | 14.1 | 0.0 | 107.0 | 138.0* | 101.0 | -6.0 | 102.0
O=C(COC(=O)C1CC2CCCC(C1)C2=O)Nc1ccc(Cl)cn1 (centres undefined) | 4.7 | nt | nt | nt | nt | nt | nt
O=C(CCSCc1ccccc1Cl)NC1CCCC1 | -22.5 | -15.0 | 2.0*[inhibitor] | 2.0*[inhibitor] | 107.0 | 3.0 | 104.0
O=C(/C=C/c1ccc(Br)o1)NC(c1ccccc1)c1ccccc1 | 10.2 | 1.0 | 102.0 | 140.0* | 97.0 | -5.0 | 102.0
CCCCNC(=O)C1CCN(c2nc(OC)nc(OC)n2)CC1 | 8.2 | 9.0 | 96.0 | 124.0* | 103.0 | 1.0 | 102.0
COc1ccc(C(=O)Nc2ccc(C)cc2C(=O)c2ccccc2)cc1 | 4.4 | 20.0 | 109.0 | 105.0 | nt | nt | nt
O=C(CCC(=O)Nc1ccc(Cl)cc1Cl)NNC(=O)[C@@H]1CCCC[C@@H]1C(=O)O | 16.4 | -21.0 | 1.0*[inhibitor] | 1.0*[inhibitor] | 93.0 | -8.0 | 95.0
CCc1ccccc1NC(=O)COc1ccc2c(=O)c(Oc3cc(C)ccc3C)coc2c1 | 25.2 | -2.0 | 94.0 | 94.0 | nt | nt | nt
COc1ccc(NC(=O)C2CCCN(CCCc3ccccc3)C2)cc1OCC(C)C (centres undefined) | 11.0 | 19.0 | 139.0* | 110.0 | 109.0 | 3.0 | 98.0
CCc1cccc(CC)c1NC(=O)COC(=O)c1ccc(F)c(S(=O)(=O)N(CC)CC)c1 | 18.0 | 1.0 | 109.0 | 135.0* | 102.0 | 9.0 | 97.0
CSc1ccccc1NC(=O)c1noc(C)c1[N+](=O)[O-] | -11.0 | 2.0 | 102.0 | 98.0 | nt | nt | nt
O=S(=O)(Nc1ccccn1)c1cc(Cl)ccc1Cl | 3.6 | 6.0 | 102.0 | 104.0 | nt | nt | nt
Cc1ccc(S(=O)(=O)NCC2CCC(C(=O)NC3CCCCC3)CC2)cc1 (centres undefined) | 5.0 | 2.0 | 101.0 | 102.0 | nt | nt | nt
C=CCNC(=S)NNc1nc2sc3c(c2c(=O)[nH]1)CC(C)(C)OC3 | 4.8 | 1.0 | 103.0 | 101.0 | nt | nt | nt
SMILES | VLA-4 inh | MEKK2 mut-MEK5 | MEKK2 WT-MEK5 | MEKK3 PB1 HTS | MEKK2wt confirm | MEKK2mut-MEK5 | MEKK3-MEK5 inh
O=C(c1cccc(Cl)c1)N1CCN(CCCc2ccccc2)CC1 | 0.0 | 6.0 | 99.0 | 102.0 | nt | nt | nt
CC(c1ccccc1)C1OCC(C[N+]2(C)CCCCC2)O1 (centres undefined) | -1.8 | -18.0 | 47.0*[inhibitor] | 43.0*[inhibitor] | 105.0 | 7.0 | 105.0
CC(=O)OCCNc1cc(N2CCN(C)CC2)c2noc3c2c1C(=O)c1ccccc1-3 | nt | 7.0 | 94.0 | 87.0 | nt | nt | nt
NC(=O)c1c(NC(=O)Cn2cc([N+](=O)[O-])cn2)sc2c1CCCC2 | 3.7 | 270.0* | nt | 95.0 | 101.0 | 7.0 | 103.0
CCN(CC)CCCN(C(=O)c1ccccc1C)c1nc(-c2ccc(OC)cc2)cs1 | 0.0 | 20.0 | 145.0* | 107.0 | 142.0 | 24.0 | 109.0
O=[N+]([O-])c1cccc(-c2nc3ccc([N+](=O)[O-])cc3[nH]2)c1 | -2.2 | 1.0 | 113.0 | 128.0* | 104.0 | 4.0 | 95.0
Cc1ccccc1Nc1nnc(SCC(=O)Nc2ccccc2[N+](=O)[O-])s1 | -17.7 | 0.0 | 105.0 | 133.0* | 96.0 | -1.0 | 102.0
Cc1cc(Cl)ccc1OC(C)C(=O)NCCCn1ccnc1 (centres undefined) | 12.1 | -15.0 | 81.0 | 102.0 | nt | nt | nt
COc1ccc(N2CSC3=C(C#N)C(c4cccs4)CC(=O)N3C2)cc1 (centres undefined) | -1.8 | 0.0 | 93.0 | 103.0 | nt | nt | nt
Cc1ccc(Nc2nc(N)c3ccccc3n2)cc1Cl | 22.6 | 7.0 | 152.0* | 110.0 | 138.0 | 33.0 | 106.0
CN(c1ccccc1)S(=O)(=O)c1ccc2c(c1)oc(=O)n2C | 0.0 | 8.0 | 101.0 | 103.0 | nt | nt | nt
CCCCN1C(=O)C(CC(=O)NCC)SC1=Nc1ccccc1 (centres undefined) | 30.3 | 6.0 | 108.0 | 134.0* | 95.0 | 4.0 | 95.0
CCOc1ccc(OCc2cccc(C(=O)N3CCOCC3)c2)cc1 | 12.8 | nt | nt | nt | nt | nt | nt
O=S(=O)(c1cccc(F)c1)N1CCN(Cc2ccc3c(c2)OCO3)CC1 | 26.4 | -7.0 | 68.0 | 58.0*[inhibitor] | 104.0 | 10.0 | 107.0
COc1ccc(OCCCC(=O)Nc2cc(S(=O)(=O)N3CCCCC3)ccc2C)cc1 | 0.7 | nt | nt | nt | nt | nt | nt
COCCNc1nnc(SCC(=O)Nc2sc3c(c2C(=O)c2ccccc2)CCCC3)s1 | -11.2 | 0.0 | 106.0 | 131.0* | 99.0 | -4.0 | 102.0
CCCCNC(=S)N(C)/N=C/c1ccc(OCC(=O)Nc2c(C)cc(C)cc2C)c(OC)c1 | -4.5 | -1.0 | 98.0 | 129.0* | 107.0 | 0.0 | 104.0
CC(C)NC(=S)NNc1nc2ccccc2s1 | 7.0 | -10.0 | 75.0 | 70.0 | nt | nt | nt
Cc1ccc(/C=c2/sc3nnc(-c4ccccc4Cl)n3c2=O)o1 | 11.3 | 0.0 | 94.0 | 102.0 | nt | nt | nt
Cc1cc(C)nc(NC(=NCCc2c[nH]c3ccccc23)NC(=O)Nc2ccc(Cl)cc2)n1 | 2.4 | 1.0 | 111.0 | 59.0*[inhibitor] | 106.0 | -2.0 | 103.0
O=C(NCC1CCCO1)/C(=C\c1ccccc1F)NC(=O)c1ccccc1 (centres undefined) | 16.4 | -5.0 | 95.0 | 94.0 | nt | nt | nt
Cc1c(-c2ccc(Cl)cc2)[n+](=O)c2c(n1[O-])CCCC2 | 21.8 | -1.0 | 102.0 | 104.0 | nt | nt | nt
COc1ccccc1Nc1nc(NCCO)c2ccccc2n1 | nt | 1.0 | 103.0 | 110.0 | nt | nt | nt
Cc1cc(OCC(=O)N2CCOCC2)ccc1NC(=O)c1ccccc1C | -3.7 | 7.0 | 102.0 | 101.0 | nt | nt | nt
